An excerpt weighted towards active compounds, which were near 7.5% of everything screened.
SMN2 splice enh: increases expression of the SMN2 splice variant; 210,000 compounds, 2.8% hits; HEK293 SMN2-luciferase splicing reporter, luminescence, 30-36 h; AID 1458; Potency, µM (highest dose often 46.1 µM), for the others: at the highest dose activity change, positive = activation, actives largely listed as activators; note: % of control where 0% means no effect; nearly all actives have a fitted effect of over 55% in size
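HEK293 cells carry an SMN2 […]–luciferase reporter in which exon 7 inclusion puts luciferase in frame. Cells were plated 10-12 h before compound addition, then incubated 30-36 h at 37C. ONE-Glo luminescence was read; sodium butyrate at 4.5 mM final served as control.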
Rab9 prom act: Rab9 promoter activation. AID 485297. Potency, µM (titrated, usually from 9.22 µM), for the others: at the top dose activation, negative = inhibition, most hits filed as activators. Huh7 Rab9 promoter-luciferase reporter, luminescence, 24 h. 320,000 compounds, 2.8% hits; note: % of control where 0% means no effect; nearly all actives have a fitted effect of over 60% in size
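Quantitative HTS format; Huh7 Rab9-luciferase reporter cells (1500/well) receive compound 2 h post-plating, incubate 24 h at 37 °C, then get luciferase reagent for 10 min before luminescence reading.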
Luc counter: counter-screen: inhibitors of Kinase-Glo firefly luciferase. 200,000 compounds, 0.28% hits. Q27757. Kinase-Glo luciferase, ATP luminescence, 8 min. Potency, µM (doses to about 38.3 µM), inactives show at the highest dose activity change, negative = inhibition, actives largely listed as inhibitors; note: % is set by controls: 0 for no effect and ±100 for the full control effect; nearly all actives have a fitted effect of over 60% in size
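Kinase-Glo luciferase light output from ATP and luciferin was measured with 10 uM ATP, within the enzyme's linear range. Buffer: 50 mM imidazole pH 7.2, 50 mM KCl, 7 mM MgCl2, 0.01% Tween 20, 0.05% BSA; luminescence read after 8 min at ambient temperature.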
ELG1 genotoxic: inducers of genotoxicity in HEK293T ELG1-luciferase cells; HEK293T ELG1-luciferase reporter, luminescence, 16 h; 330,000 compounds, 1.3% hits; AID 504466; Potency, µM (titrated, usually from 46 µM), for inactives: top-dose activity change, positive = activation, usual class: activators; note: % of control where 0% means no effect; nearly all actives have a fitted effect of over 60% in size
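After overnight (16 hr) compound treatment at 37 °C, ELG1-luciferase HEK293T cells were lysed with ONE-Glo; luminescence quantified 30 min later at room temperature.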
FLuc counter: counter-screen for miR-21 project: firefly luciferase inhibitors or activators | P08659 | purified FLuc, Km substrates, luminescence inhibition | Potency, µM (doses to about 57.5 µM), inactives show at the top dose activity change, negative = inhibition, most hits filed as inhibitors | 360,000 compounds, 6.9% hits | AID 588342;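 note: plate controls were vehicle for no effect and reference inhibitor for full effect; nearly all actives have a fitted effect of over 55% in size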
Target sequence (P08659 whole entry, looked up): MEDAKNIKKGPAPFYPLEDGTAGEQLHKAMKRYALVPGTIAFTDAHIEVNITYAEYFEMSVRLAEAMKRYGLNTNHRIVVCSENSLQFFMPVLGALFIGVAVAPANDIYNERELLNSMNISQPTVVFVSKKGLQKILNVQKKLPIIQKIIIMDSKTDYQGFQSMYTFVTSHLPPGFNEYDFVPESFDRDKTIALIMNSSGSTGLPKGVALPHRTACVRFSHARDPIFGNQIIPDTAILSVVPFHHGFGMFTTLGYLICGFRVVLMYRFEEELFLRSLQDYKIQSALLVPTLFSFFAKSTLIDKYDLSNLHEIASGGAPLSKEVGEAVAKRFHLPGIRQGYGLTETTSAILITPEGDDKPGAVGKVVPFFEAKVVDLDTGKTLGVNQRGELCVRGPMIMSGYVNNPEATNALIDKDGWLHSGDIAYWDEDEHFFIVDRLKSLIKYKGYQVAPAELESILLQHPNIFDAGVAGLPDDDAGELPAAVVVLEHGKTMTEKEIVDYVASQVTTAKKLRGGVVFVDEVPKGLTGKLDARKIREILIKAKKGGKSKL
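Purified P. pyralis luciferase (10nM final) with 10uM D-luciferin and 10uM ATP (Km levels) in 50mM Tris acetate pH 7.5, 10mM Mg acetate, 0.01% Tween-20, 0.05% BSA; qHTS 6-point titration, ~60 µM downward; luminescence read.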
NPC1 prom act: activators of NPC1 promoter; Huh7 NPC1 promoter luciferase reporter, 24 h; Potency, µM (highest dose often 9.22 µM), without a hit: at the highest dose activation, usual class: activators; 320,000 compounds, 2.4% hits; note: % of control where 0% means no effect; nearly all actives have a fitted effect of over 60% in size
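Luminescence read-out of NPC1 promoter-driven luciferase in stably transfected Huh7 cells; compounds delivered in DMSO and left 24 h at 37C, 5% CO2, qHTS titration format.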
An asterisk follows results filed as active; ? = inconclusive; nt = no result shown; [ ] = dose if it differs, or a comment. Calls come from the whole dose curve; as a rule, active = well fitted curve in the direction sought with a large enough effect; inconclusive = small, poorly fitted or top-dose-only effect, or another doubt; inactive = no such curve, though single readings can be large; an effect the other way counts as inactive or inconclusive. Potency is the fitted concentration of half-maximal effect.

SMILES	SMN2 splice enh	Rab9 prom act	Luc counter	ELG1 genotoxic	FLuc counter	NPC1 prom act
O=C(NNC(=O)c1cc2ccccc2oc1=O)c1ccccc1[N+](=O)[O-]	nt	3%	nt	10%	0%	-3%
O=c1c2ccccc2sn1-c1cc(S(=O)(=O)N2CCOCC2)ccc1N1CCCC1	14%	-2%	-3%	-1%	5.4µM*	12%
CCOC(=O)C(=NC1CCS(=O)(=O)C1)NNc1ccccc1Cl (stereo not drawn)	nt	1%	nt	3%	17µM*	1%
CC(=O)Nc1ccccc1C(=O)C(=O)Nc1ccc(C)c(F)c1	6.3µM*	1.8µM*	-3%	?	?	3.5µM*
COc1cc(/C=N/Nc2ccc(S(N)(=O)=O)cc2[N+](=O)[O-])cc(OC)c1O	nt	-4%	nt	3%	?	2%
COc1cccc(C(=O)NCCC2=CCCCC2)c1OC	13µM*	4µM*	0%	?	-9%[2.3 µM]	?
O=C(CSc1nnc2[nH]c(=O)cc(-c3ccccc3)n12)Nc1ccc(OC(F)(F)F)cc1	nt	nt	nt	nt	2.4µM*	nt
O=C(COC(=O)C1CCC1)NCc1ccc(Cl)cc1Cl	nt	2%	nt	12%	17µM*	0%
CCN(CC(=O)NCc1cccs1)C(=O)/C=C/c1cccc(Cl)c1Cl	nt	10%	nt	0%	?	-1%
COc1cc(-c2noc(-c3ccc(NCC4CCCO4)c([N+](=O)[O-])c3)n2)cc(OC)c1OC (stereo not drawn)	nt	nt	nt	nt	21µM*	nt
Nc1ccccc1SCC(=O)N1CCc2ccccc21	68%	?	-2%	?	17µM*	?
CN(C)S(=O)(=O)c1cccc(NC(=S)NC(=O)c2ccco2)c1	nt	3.5µM*	nt	11%	?	?
Cc1[nH]c2ccccc2c1/C=N/NS(=O)(=O)c1ccccc1	-1%	-2%	0%	-2%	-10%	-2%
COCCn1c(-c2ccc3ccccc3c2)nc2c1c(=O)[nH]c(=O)n2CC(C)C	nt	-3%	nt	1%	-2%	-2%
CCOc1ccc(S(=O)(=O)NCCC(=O)N2CCN(c3ccccc3O)CC2)cc1	nt	3%	nt	-2%	2%	-3%
c1ccc(-c2noc(CC3CCCCC3)n2)cc1	16%	?	-3%	?	9.5µM*	18%
Fc1ccc2nc(Nc3nc4c(F)cc(F)cc4s3)sc2c1	nt	22%	nt	1%	8.5µM*	?
Cc1nn2c(=O)cc(COC(=O)c3ccc(NC(=O)CCc4ccccc4)cc3)nc2s1	nt	nt	nt	nt	-4%	nt
CCC(CO)Oc1cc(NC(=O)c2ccc(OC)cc2)c2ncn(C(C)C)c2c1 (stereo not drawn)	nt	nt	nt	-8%	nt	nt
COc1c(/C=N/NC(=O)c2ccccc2O)c(CCN(C)C(C)=O)cc2c1OCO2	53%	6%	-4%	1%	19µM*	-1%
Cc1cc(N/N=C/c2ccccc2F)nc(NCc2ccccc2)n1	nt	1%	nt	-6%	15µM*	-1%
O=C(Nc1ccc(F)cc1F)c1csc(-c2cccs2)n1	?	?	-2%	-5%	6.7µM*	0%
COc1ccc(NC(=O)/C=C/c2cc(OC)c(OC)c(OC)c2)cn1	37%	6%	7%	-1%	-1%	-4%
Cc1cc(N/N=C/c2cccc(Cl)c2)nc(NCc2ccccc2)n1	-17%	-1%	-4%	-1%	?	-2%
Cc1cccc(/C(N)=N/OC(=O)C23CC4CC(CC(C4)C2)C3)c1	-30%	?	-6%	?	4.3µM*	19%
SMILES	SMN2 splice enh	Rab9 prom act	Luc counter	ELG1 genotoxic	FLuc counter	NPC1 prom act
Nc1ccccc1-c1n[nH]c(=S)s1	?	0%	6%	9%	?	2%
Cc1ccc(NC(=O)COC(=O)C2CC2)cc1Cl	nt	1%	nt	3%	15µM*	-2%
CNc1nc(-c2c[nH]c3ccccc23)cs1	12%	13%	-2%	8%	?	10%
O=C(O)/C=C/C(=O)Nc1ccccc1SC(F)(F)F	-8%	2%	0%	1%	0%	0%
CCc1ccccc1NC(=O)CCc1c(C)nn(-c2ccc(N3CCOCC3)nn2)c1C	nt	0%	nt	0%	1%	-1%
CCc1ccc(NC(=O)c2cnc3n(c2=O)CCS3)cc1	26%	4µM*	-3%	9.2µM*	9.5µM*	29%
N=C1C(c2nc3ccccc3[nH]2)=C(O)CN1c1ccc(CC(=O)O)cc1	-11%	1%	-4%	0%	-19%	-4%
O=[N+]([O-])c1ccccc1OCCCOc1cccc2cccnc12	nt	?	nt	?	6.7µM*	?
Oc1ccccc1N=Nc1nc(-c2ccccc2)c(-c2ccccc2)[nH]1	-120%	-18%	-9%	0%	?	-17%
CC(C)C[C@H](NC(=O)NCc1ccc(F)cc1)C(=O)O	nt	-3%	nt	1%	2%	-1%
CCOC(=O)CSc1nnc(-c2ccc(OC)cc2)o1	0%	nt	nt	nt	17µM*	nt
CSCCC(NC(=O)COc1ccccc1)C(=O)N1CCCCCC1 (stereo not drawn)	nt	0%	nt	0%	-1%	-3%

Screening results deposited in PubChem by National Center for Advancing Translational Sciences (NCATS).
